In PubChem BioAssay AID364 (The Scripps Research Institute Molecular Screening Center, 2006):
Among all 3,300 compounds or so, about 50 (2%) were called active. A selection follows. Entries with a potency or affinity are not part of this list. A number with no mark means an inactive call.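 The calls were made as follows: active = concentration giving half-maximal inhibition at or below 20 micromolar; inactive = half-maximal concentration above 20 micromolar, or not dose tested.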

Test: cytotoxicity toward Jurkat T cells, primary screen, cell-based, Jurkat E6.1, NIH starter set (AID 364);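 also: 100% = cells treated with 4 µM doxorubicin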
Conditions: Jurkat E6.1 viability, ATP luminescence, 48 h; at 4 µM; stronger effect = higher value

| SMILES | inhibition [%] |
| --- | --- |
| c1ccc(OCc2nn3c(-c4cccnc4)nnc3s2)cc1 | -5.4 |
| CN(Cc1ccccc1)c1ncnc2ccc(Br)cc12 | 7.2 |
| Oc1ccccc1-c1nc(NCc2ccco2)c2ccccc2n1 | -6.1 |
| Clc1ccc(-n2ncc3c(NCc4ccccn4)ncnc32)cc1 | 5.5 |
| c1ccc(N2CCN(c3nc(NCc4ccco4)c4ccccc4n3)CC2)cc1 | 2.5 |
| Clc1ccc(-n2ncc3c(NCc4cccs4)ncnc32)cc1 | 18.1 |
| CCN(CC)CCCn1c(C)cc2c(c1=O)C(c1ccc(OC)c(OC)c1OC)C(C#N)=C(N)O2 (stereo not given) | 1.4 |
| CCCOc1cccc(C2/C(=C(/O)c3ccccc3)C(=O)C(=O)N2CCN(C)C)c1 (stereo not given) | 2.5 |
| O=C(c1coc(=O)c(Br)c1)N1CCOCC1 | 7.3 |
| COc1cccc(-c2nc(N3CCCCC3C)c3ccccc3n2)c1O (stereo not given) | -2 |
| Cc1nc(NS(=O)(=O)c2ccccc2)sc1NC(=O)OCCN(C)C | 9.6 |
| COC(=O)C1=C(N)Oc2cc(C)oc(=O)c2C1c1ccncc1 (stereo not given) | -9.1 |
| O=C(O)CCc1nn2cc(-c3ccccc3)nc2[nH]c1=O | -5.8 |
| Cc1cc(C)n(CC(=O)c2ccccc2)c(=O)c1C#N | -17.6 |
| O=c1[nH]c2sc3c(c2c(=O)n1Cc1ccccc1)CCC3 | 1.3 |
| COc1cccc(C2=CC(c3ccc(N(C)C)cc3)n3nnnc3N2)c1 (stereo not given) | -9.6 |
| COc1ccc(C2=CC(c3cccc(OC)c3)n3nnnc3N2)cc1 (stereo not given) | -8.6 |
| Cc1nc(SC2C=CS(=O)(=O)C2)n[nH]1 (stereo not given) | -8.6 |
| CCCCNC1=C(Br)C(=O)CC(C)(C)C1 | -3.7 |
| Cn1c(Cn2cnc3ccccc32)nc2ccccc21 | 2.8 |
| CC(C(=O)N1CCOCC1)N1C(=O)c2ccccc2C1=O (stereo not given) | -0.7 |
| OCCNc1ncnc2c1c(-c1ccccc1)c(-c1ccccc1)n2Cc1ccco1 | 11.5 |

| SMILES | inhibition [%] |
| --- | --- |
| O=c1c(C=NCCCn2ccnc2)c(-c2ccccc2)[nH]n1-c1nc2ccccc2s1 | -4.4 |
| CCCOc1cccc(CN2CCCCC2c2cccnc2)c1 (stereo not given) | 0.8 |
| CNC(=O)C1CC(=O)N(Cc2ccccc2)C(=Nc2ccc(OC)cc2)S1 (stereo not given) | -6.1 |
| CCCCOC(=O)Nc1ccc(S(=O)(=O)Nc2nc(C)cc(C)n2)cc1 | 6.7 |
| CCOc1ccc2nc(SCC(=O)Nc3ncccn3)[nH]c2c1 | -1.3 |
| CCCCOC(=O)CCc1nc2ccccc2[nH]1 | 0.2 |
| COCCNc1oc(-c2ccc(Cl)cc2)nc1C#N | 2.9 |
| CCN(CC)CCCN1C(=O)C(=O)/C(=C(/O)c2ccc(C)cc2)C1c1ccccn1 (stereo not given) | -5.6 |
| CCCNc1ncnc2c1cnn2-c1ccc(OC)cc1 | -3.3 |
| CCOc1ccc(CC2CC(=O)NC2=O)cc1 (stereo not given) | -9.7 |
| Cc1cn([C@H]2C[C@H](N=[N+]=[N-])[C@@H](CO)O2)c(=O)[nH]c1=O | 0.1 |
| Cc1cn([C@H]2C=C[C@@H](CO)O2)c(=O)[nH]c1=O | -6.6 |
| Cn1cc(C(=O)NCN2CCCCC2)c2ccccc21 | -0.4 |
| CC(C)c1nc(NCC2CCCO2)c(C#N)c2c1COC(C)(C)C2 (stereo not given) | 9.3 |
| Nc1nnnn1/N=C/c1ccco1 | 8 |
| CCc1nc(N2CCCC2)c(C#N)c2c1CCCC2 | 2.4 |
| COc1ccc(Nc2oc(-c3cccs3)nc2C#N)cc1 | 9.1 |
| O=C1CCCN1c1ccc(S(=O)(=O)NCc2ccco2)cc1 | 7.4 |
| COc1ccc(N2CC(=O)N(c3ccc(OC)c(OC)c3)CC2=O)cc1OC | -0.2 |
| NC(=O)c1cc(-c2ccccc2)nc(Oc2ccccc2)n1 | 16.2 |
| CC(C)Oc1ccc(/C(O)=C2/C(=O)C(=O)N(CCN3CCOCC3)C2c2ccccc2)cc1 (stereo not given) | -8.3 |
| CCOc1cc(CN2CCOCC2)cc(C(C)=O)c1 | 3.2 |

| SMILES | inhibition [%] |
| --- | --- |
| Cn1c(N)c(C#N)c(C#N)c1-c1ccccc1 | -0.9 |
| CCCCCOC(=O)Cc1c(C)nc(-c2ccccc2)[nH]c1=O | 3.9 |
| COc1ccc(C(O)C(CN2CCOCC2)c2ccccc2)cc1 (stereo not given) | -2.1 |
| COc1ccc(C(=O)CCN2CCCCCC2)cc1 | -4.7 |
| C=C(C)CSC1=C(C#N)C(c2ccsc2)CC(=O)N1 (stereo not given) | 8.6 |
| CCCCCCSC1=C(C#N)C(c2ccccc2)CC(=O)N1 (stereo not given) | -7 |
| CN1C2C=C3C(C#N)=C(N)C(C#N)(C#N)[C@@H](c4ccc(Cl)cc4)[C@@H]3C1CC2 (stereo not given in full) | 1.6 |
| CCOc1cccc(C2C(C#N)=C(N)Oc3cc(C)oc(=O)c32)c1OCC (stereo not given) | -9.9 |
| O=C(NCc1cccnc1)NC(C(F)(F)F)C(F)(F)F | -8.9 |
| CC(NC(=O)Nc1nccs1)(C(F)(F)F)C(F)(F)F | -6.2 |
| CCSc1nnc(NC(=O)NC(CC)(C(F)(F)F)C(F)(F)F)s1 | -11.5 |
| O=C(NCC(F)(F)F)Nc1nnc(C(F)(F)F)s1 | -6.7 |
| CCC(NC(=O)Nc1nccs1)(C(F)(F)F)C(F)(F)F | -5 |
| COCCCn1c(C)nc2c(c1=O)c1nc3ccccc3nc1n2CCc1ccccc1 | 4.1 |
| CC1CCCCN1C(=O)C12CCC(C)(/C(=N/O)C1)C2(C)C (stereo not given) | -9.3 |
| CCOC(=O)C1=C(N)c2ccccc2CC1C(C)C (stereo not given) | 7 |
| COc1cccc(C2C(C#N)=C(N)Oc3cc(C)[nH]c(=O)c32)c1OC (stereo not given) | 7.3 |
| COc1cc(C2C(C#N)=C(N)Oc3cc(C)n(CCN4CCOCC4)c(=O)c32)cc(OC)c1OC (stereo not given) | -2.9 |
| COc1ccc(-c2cc3nc4n(c(=O)c3s2)CCOC4)cc1 | 4.7 |
| COc1cc(NC(=O)NC(C)(C(F)(F)F)C(F)(F)F)cc(OC)c1OC | -6.8 |
| OCCOCCNc1ncnc2c1cnn2-c1ccc(Cl)cc1 | 3.8 |
